According to ChEMBL document CHEMBL1201862, “PubChem BioAssay data set” (2004):
Screen size: about 400,000 compounds; about 2,100 (0.53%) were called active. About 14% were inconclusive and are not listed. How the calls were made is not given here. The full list was thinned out, with actives kept by preference.

The compounds below were run against Ataxin-2 (Homo sapiens) (UniProt Q99700) (assay: qHTS for Inhibitors of ATXN expression.).
Type: functional

Chain of Ataxin-2 (Homo sapiens) (Q99700 whole entry): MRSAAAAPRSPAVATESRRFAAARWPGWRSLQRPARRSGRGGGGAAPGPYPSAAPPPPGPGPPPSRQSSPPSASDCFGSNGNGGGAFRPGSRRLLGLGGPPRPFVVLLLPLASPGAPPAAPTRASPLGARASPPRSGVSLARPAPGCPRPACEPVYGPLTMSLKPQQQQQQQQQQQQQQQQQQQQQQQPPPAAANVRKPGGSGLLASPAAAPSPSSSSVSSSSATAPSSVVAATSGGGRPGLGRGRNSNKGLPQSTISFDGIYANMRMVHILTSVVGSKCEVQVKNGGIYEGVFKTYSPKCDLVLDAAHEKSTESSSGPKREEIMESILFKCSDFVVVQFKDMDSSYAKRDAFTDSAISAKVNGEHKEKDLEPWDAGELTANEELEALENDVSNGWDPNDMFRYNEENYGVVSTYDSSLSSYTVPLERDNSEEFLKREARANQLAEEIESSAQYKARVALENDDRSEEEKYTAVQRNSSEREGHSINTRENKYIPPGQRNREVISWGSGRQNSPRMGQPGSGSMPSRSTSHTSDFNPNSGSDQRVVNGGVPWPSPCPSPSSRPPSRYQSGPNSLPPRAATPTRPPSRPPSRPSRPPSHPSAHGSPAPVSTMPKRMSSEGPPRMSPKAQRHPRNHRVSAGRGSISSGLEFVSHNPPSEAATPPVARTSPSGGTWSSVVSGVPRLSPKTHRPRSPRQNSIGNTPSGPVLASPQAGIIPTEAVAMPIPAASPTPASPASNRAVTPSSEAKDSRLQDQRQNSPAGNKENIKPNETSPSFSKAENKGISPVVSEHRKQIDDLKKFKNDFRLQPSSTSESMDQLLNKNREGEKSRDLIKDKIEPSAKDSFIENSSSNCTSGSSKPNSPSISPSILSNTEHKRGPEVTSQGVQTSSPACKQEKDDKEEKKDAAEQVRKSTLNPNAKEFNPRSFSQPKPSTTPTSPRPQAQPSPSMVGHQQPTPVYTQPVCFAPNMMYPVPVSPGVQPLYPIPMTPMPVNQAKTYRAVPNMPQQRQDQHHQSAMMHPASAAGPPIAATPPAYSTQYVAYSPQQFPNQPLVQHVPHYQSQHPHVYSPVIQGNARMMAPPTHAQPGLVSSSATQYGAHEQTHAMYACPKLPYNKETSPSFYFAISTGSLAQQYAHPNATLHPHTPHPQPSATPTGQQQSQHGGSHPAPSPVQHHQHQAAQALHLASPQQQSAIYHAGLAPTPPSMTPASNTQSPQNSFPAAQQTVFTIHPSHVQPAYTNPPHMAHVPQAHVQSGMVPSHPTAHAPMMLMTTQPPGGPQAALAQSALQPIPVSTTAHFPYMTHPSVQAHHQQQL

Compound | Potency
O=C(O)c1ccc(OS(=O)(=O)c2cccc(C(F)(F)F)c2)cc1 | inactive
N#C/C(=C\c1c(Oc2ccccc2Cl)nc2ccccn2c1=O)C(=O)NC1CCS(=O)(=O)C1 (stereo unspecified) | inactive
O=C1C(Cl)=C(NC2CCCCC2)C(=O)N1Cc1ccccc1 | inactive
Cc1cccc(NC(=O)c2cc(-c3cc(Cl)ccc3O)[nH]n2)c1 | inactive
O=C(CN(CCc1ccccc1)C(=O)c1csnn1)NCc1ccc(F)cc1 | inactive
CCN(CC)c1ccc2cc(S(=O)(=O)c3ccc(C)cc3)c(=O)oc2c1 | inactive
CCCc1cc(NCc2ccccn2)n2c(nc3ccccc32)c1C#N | inactive
Cc1csc(NC(=O)C2CCN(C(=O)c3ccccc3C)CC2)n1 | inactive
CN(C)c1cccc(C(=O)OCc2cc(=O)oc3cc(O)ccc23)c1 | inactive
COc1cccc(CNC(=O)CCS(=O)(=O)c2ccccc2Cl)c1 | inactive
CSc1nc(N2CCOCC2)nc2ccc(C)cc12 | inactive
O=C1CCCCC/C1=N/Nc1ccc(OCc2ccccc2)cc1 | inactive
COc1cc(NC(=O)C2CC(c3cccc(Br)c3)=NO2)cc(OC)c1OC (stereo unspecified) | inactive
CC1=C(C)C(C)=C(C#N)C(=C(C#N)C#N)N1 | inactive
CCOC(=O)C1CCCN(CC(=O)Nc2nc(-c3ccccc3)cs2)C1 (stereo unspecified) | inactive
COC(=O)C1=CN(CCCN2CCCC2=O)C=C(C(=O)OC)C1c1ccccc1C(F)(F)F | inactive
Cc1c(NC(=O)Nc2ccc(Cl)c(Cl)c2)sc(=S)n1C | 39.8 µM (active)
Cn1c(N)c(C(=O)COC(=O)CC(NC(=O)c2ccccc2Cl)c2ccccc2)c(=O)n(C)c1=O (stereo unspecified) | inactive
CCc1ccc(CNCc2c(C(=O)O)n(Cc3ccc(C)cc3)c3cc(C)ccc23)cc1 | 31.6 µM (active)
Cc1ccc(S(=O)(=O)/N=c2\ccc(Cl)cn2C(F)F)cc1 | inactive
CCc1nnc(NS(=O)(=O)c2ccc(N/C=C\C(=O)c3cccc(OC)c3)cc2)s1 | inactive

Compound | Potency
O=C(Nc1ccc2c(c1)OCCO2)c1cccnc1Oc1ccc(Cl)cc1 | inactive
CC1CCN(c2ccc3c(c2)S(=O)(=O)c2ccccc2C3=O)CC1 | inactive
O=C(N=Nc1c(O)n(Cc2ccccc2)c2ccccc12)c1cc2ccccc2cc1O | 39.8 µM (active)
Cc1cc(C)c(C#N)c(SCC(=O)Nc2nonc2N)n1 | inactive
O=[N+]([O-])c1ccc(C2(O)C[N+](c3ccccc3)=C3SCCN32)cc1 (stereo unspecified) | inactive
COc1ccc(-c2nc3ccc(C)cn3c2Cc2cccc(Cl)c2)cc1OC | 35.5 µM (active)
COc1ccc(-n2nc3c(N4CCCC(C(=O)NCc5cccc(F)c5)C4)nnc(C)c3c2C)cc1 (stereo unspecified) | 20 µM (active)
C/C(=N\Nc1cccc(C(F)(F)F)c1)c1ccc(O)cc1 | inactive
CCc1cc(=O)oc2c(C)c(O)c(CN3CCCCC3)cc12 | inactive
COc1ccc(-c2nc(NC(=O)c3ccc(OCC(=O)N4CCOCC4)c(OC)c3)sc2C)cc1 | 15.8 µM (active)
CCOC(=O)c1c(CSc2ccc(CC)cc2)oc2ccc(O)c(CN(C)C)c12 | 22.4 µM (active)
O=C1OCCN1C(=O)[C@H]1[C@H](c2ccc(Cl)cc2)C(c2ccc(F)cc2)=NN1c1ccccc1 | inactive
CCn1c2ccccc2c2cc(CN3CCOc4ccc(C(O)c5cccnc5)cc4C3)ccc21 (stereo unspecified) | 31.6 µM (active)
Cc1cnc(C(=O)NC(C)CCc2ccccc2)cn1 (stereo unspecified) | inactive
NC(=O)c1c(NC(=O)c2ccc(S(=O)(=O)N3CCOCC3)cc2)sc2c1CCCCC2 | inactive
CNc1ccc(Br)cc(C(=O)/C=C/c2cc(OC)ccc2OC)c1=O | 39.8 µM (active)
CCOc1ccc(/C=C/C(=O)c2cc(Br)ccc(=O)c2O)cc1 | 22.4 µM (active)
CCC1CCCCN1C(=O)c1ccc(OC2CCN(C(=O)COC)CC2)cc1 (stereo unspecified) | inactive
CC(C)(C)NC(=O)C(c1cccnc1)N(C(=O)c1csnn1)c1ccccc1 (stereo unspecified) | inactive
COc1cc(NC(=O)c2sc3ncn(CC(=O)N4CCC(C)CC4)c(=O)c3c2C)cc(OC)c1OC | inactive
CCc1ccc(OCC(=O)NC(N=C(S)Nc2ccc(Cl)cc2)C(Cl)(Cl)Cl)cc1 (stereo unspecified) | 39.8 µM (active)

Compound | Potency
Cc1nnc(NC(=O)CSc2nnc(-c3ccco3)n2C(C)C)s1 | inactive
OC[C@@H]1[C@@H](c2ccc(F)cc2)C(c2cccc(Cl)c2)=NN1c1ccccc1 | inactive
N#CC(c1nc2ccccc2nc1N1CCOCC1)S(=O)(=O)c1ccccc1 (stereo unspecified) | inactive
COc1ccc(N2C(=O)CC(Sc3nc[nH]n3)C2=O)c(OC)c1 (stereo unspecified) | 28.2 µM (active)
CC1(Cc2ccccc2OC(F)(F)F)C(=O)Nc2ccc(-c3ccsc3)cc21 (stereo unspecified) | 39.8 µM (active)
COc1ccc(OC)c(-c2c(C#N)c(N)nc3c2c(=O)nc2sccn23)c1 | inactive
COC(=O)Cc1c(C)c2ccc3c(c2oc1=O)CN(Cc1ccccc1OC)CO3 | inactive
CN1CCc2c(sc3c2C(=O)NC(/C=C\c2ccccc2)N3)C1 (stereo unspecified) | inactive
Cc1cccc(C)c1N(CC(=O)NCc1ccc(F)cc1)C(=O)c1csnn1 | inactive
COc1ccc2oc(=O)c(-c3nnc(N)s3)cc2c1 | inactive
Cc1[nH]n(-c2ccccc2)c(=O)c1N=Nc1nccs1 | 39.8 µM (active)
CC(OC(=O)c1ccccc1O)C(=O)Nc1ccc(Cl)cn1 (stereo unspecified) | inactive
CCOC(=O)C1=NN(C(=O)c2ccc(OC)cc2)C(O)(c2ccc(Cl)cc2)C1 (stereo unspecified) | inactive
COc1ccc(/C=N/n2cnc3c4cc(C)ccc4nc-3c2O)cc1CN1CCCC1 | 39.8 µM (active)
CCOC(=O)C(=Cc1ccc(-n2ccnc2)cc1)C(=O)OCC | 25.1 µM (active)
CCn1c(SCc2ccc(F)cc2)nc2c(c1=O)SCC2 | inactive
O=C(NCCN1CCOCC1)c1cc2c(=O)n3ccccc3nc2n1Cc1ccccc1 | inactive
Cc1ccc2nc3c(cc(C(=O)NC4CCCC4)c(=N)n3C(C)C)c(=O)n2c1 | inactive
Cn1c(C(=O)N2CCN(C(=O)c3ccco3)CC2)cc2c(=O)n3ccccc3nc21 | inactive
